Test results from PubChem BioAssay (Tox21).
Records with an inconclusive call do not appear. Activity calls are given as the source filed them. Unless noted, calls follow the shape of the dose curve; as a rule, active = well fitted curve in the direction sought with a large enough effect in the repeat runs; inconclusive = weak or mixed curves; inactive = no such curve, though single readings can be large; an effect the other way counts as inactive or inconclusive.

Assays:
[1] = qHTS assay to identify small molecule agonists of the peroxisome proliferator-activated receptor delta (PPARd) signaling pathway - cell viability counter screen (AID 743211); also: nearly all actives have a fitted effect of over 55% in size
Procedure, shortened: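 Multiplexed format: after the 2 h room-temperature LiveBLAzer B/G FRET step, CellTiter-Glo was added to the same wells. Luminescence after 30 min gave cell viability; compound exposure was 17 h at 37C.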

[2] = qHTS assay to identify small molecule antagonists of the peroxisome proliferator-activated receptor delta (PPARd) signaling pathway - cell viability counter screen (AID 743213); also: nearly all actives have a fitted effect of over 50% in size
Procedure, shortened: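 Luminescence from CellTiter-Glo, added after the bla read and incubated 30 min at room temperature, gives viability of HEK293H PPARd-bla cells exposed to compounds for 17 h at 37 C with 300 nM L165041.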

[3] = target: Peroxisome proliferator-activated receptor delta (Homo sapiens) (UniProt Q03181); assay: qHTS assay to identify small molecule antagonists of the peroxisome proliferator-activated receptor delta (PPARd) signaling pathway (AID 743215; active = well fitted inhibition curve with a large enough effect in the signal ratio in the repeat runs, not every such curve was filed as active; the % refers to the signal ratio;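 also: cells stimulated with agonist L165041 at 300 nM final during compound exposure; series mostly up to about 62 µM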)
Chain of Peroxisome proliferator-activated receptor delta (Homo sapiens) (Q03181 whole entry, looked up): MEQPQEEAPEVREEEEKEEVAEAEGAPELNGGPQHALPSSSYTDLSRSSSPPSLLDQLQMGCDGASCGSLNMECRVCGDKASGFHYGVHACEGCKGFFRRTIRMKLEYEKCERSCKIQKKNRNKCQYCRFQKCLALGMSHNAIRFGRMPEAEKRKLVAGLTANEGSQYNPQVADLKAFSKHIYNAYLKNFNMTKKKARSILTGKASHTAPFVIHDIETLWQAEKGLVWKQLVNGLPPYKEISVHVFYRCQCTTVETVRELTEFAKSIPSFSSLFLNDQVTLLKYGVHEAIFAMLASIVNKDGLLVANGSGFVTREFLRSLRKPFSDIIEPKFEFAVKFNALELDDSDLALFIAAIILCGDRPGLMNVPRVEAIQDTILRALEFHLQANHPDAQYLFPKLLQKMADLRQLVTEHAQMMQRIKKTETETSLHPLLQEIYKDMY
Procedure, shortened: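 Plated HEK293H PPARd-bla cells rested 5 h at 37 C and 5% CO2. Compound, then agonist L165041 at 300 nM final, was added; 17 h at 37 C followed. Substrate loading, 2 h room temperature, fluorescence measured.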

[4] = target: Bile acid receptor (Homo sapiens) (UniProt Q96RI1); assay: qHTS assay to identify small molecule antagonists of the farnesoid-X-receptor (FXR) signaling pathway (AID 743217; active = well fitted inhibition curve with a large enough effect in the signal ratio in the repeat runs, not every such curve was filed as active; the % refers to the signal ratio)
Chain of Bile acid receptor (Homo sapiens) (Q96RI1 whole entry, looked up): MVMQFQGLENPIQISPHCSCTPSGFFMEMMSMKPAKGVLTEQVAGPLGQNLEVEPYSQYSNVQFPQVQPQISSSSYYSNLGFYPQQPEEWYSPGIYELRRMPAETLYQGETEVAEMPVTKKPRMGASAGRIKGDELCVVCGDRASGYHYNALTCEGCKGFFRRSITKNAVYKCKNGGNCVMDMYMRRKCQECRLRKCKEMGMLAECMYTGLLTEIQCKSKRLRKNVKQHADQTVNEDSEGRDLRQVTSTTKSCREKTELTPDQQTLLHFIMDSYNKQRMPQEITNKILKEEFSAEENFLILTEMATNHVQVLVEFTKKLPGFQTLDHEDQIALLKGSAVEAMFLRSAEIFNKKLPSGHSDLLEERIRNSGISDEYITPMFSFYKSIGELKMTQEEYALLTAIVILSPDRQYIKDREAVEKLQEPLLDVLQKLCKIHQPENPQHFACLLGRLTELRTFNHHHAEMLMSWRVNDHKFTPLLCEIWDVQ
Procedure, shortened: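 Screen of the Tox21 10K library in quantitative HTS format using FXR-UAS-bla HEK 293T reporter cells. Agonist chenodeoxycholic acid, 50 uM final, added with compounds; 16 h incubation at 37 °C; beta-lactamase FRET fluorescence measured.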

[5] = target: Bile acid receptor (Homo sapiens) (UniProt Q96RI1); assay: qHTS assay to identify small molecule agonists of the farnesoid-X-receptor (FXR) signaling pathway (AID 743220; active = well fitted activation curve with a large enough effect in the signal ratio in the repeat runs, not every such curve was filed as active; the % refers to the signal ratio)
Procedure, shortened: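 FXR-UAS-bla HEK 293T cells carrying a UAS-driven beta-lactamase reporter were plated for 5 h at 37C/5% CO2, then exposed to DMSO-dissolved Tox21 10K compounds for 16 h at 37C. A LiveBLAzer B/G FRET substrate was loaded for 2 h at room temperature before fluorescence reading.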

[6] = qHTS assay to identify small molecule antagonists of the farnesoid-X-receptor (FXR) signaling pathway - cell viability counter screen (AID 743221; active = well fitted cell-killing curve with a large enough effect in the repeat runs, not every such curve was filed as active; also: nearly all actives have a fitted effect of over 50% in size)
Procedure, shortened: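 CellTiter-Glo, 30 min RT, luminescence; same wells as the LiveBLAzer FRET read. Cells: FXR-UAS-bla HEK 293T. Treatment: compound with chenodeoxycholic acid 50 uM final, 16 h at 37 C.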

[7] = target: Vitamin D3 receptor (Homo sapiens) (UniProt P11473); assay: qHTS assay to identify small molecule agonists of the vitamin D receptor (VDR) signaling pathway (AID 743222; calls by dose curve)
Chain of Vitamin D3 receptor (Homo sapiens) (P11473 whole entry, looked up): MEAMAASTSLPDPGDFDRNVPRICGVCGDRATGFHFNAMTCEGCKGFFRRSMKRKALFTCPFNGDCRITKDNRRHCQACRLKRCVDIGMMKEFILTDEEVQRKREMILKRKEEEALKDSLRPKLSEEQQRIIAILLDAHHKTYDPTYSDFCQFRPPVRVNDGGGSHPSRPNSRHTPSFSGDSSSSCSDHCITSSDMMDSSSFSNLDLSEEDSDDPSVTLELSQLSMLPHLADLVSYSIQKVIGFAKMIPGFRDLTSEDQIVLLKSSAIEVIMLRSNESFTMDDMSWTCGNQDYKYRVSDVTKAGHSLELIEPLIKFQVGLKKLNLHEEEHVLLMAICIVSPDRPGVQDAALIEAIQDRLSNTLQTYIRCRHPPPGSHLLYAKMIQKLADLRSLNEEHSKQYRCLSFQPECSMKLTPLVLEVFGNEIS
Procedure, shortened: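 Fluorescence from cleaved LiveBLAzer B/G FRET substrate served as readout. VDR-bla cells had been treated 16 h at 37C with test compounds in DMSO, following a 4 h settling period, and substrate was loaded for 2 h at RT.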

[8] = target: Peroxisome proliferator-activated receptor delta (Homo sapiens) (UniProt Q03181); assay: qHTS assay to identify small molecule agonists of the peroxisome proliferator-activated receptor delta (PPARd) signaling pathway (AID 743212; calls by dose curve)
Procedure, shortened: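 Tox21 library screened in GeneBLAzer PPARd UAS-bla HEK293H cells. After compound treatment at 37 C, a FRET-based beta-lactamase substrate was applied for 2 h and fluorescence recorded.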

[9] = target: Vitamin D3 receptor (Homo sapiens) (UniProt P11473); assay: qHTS assay to identify small molecule antagonists of the vitamin D receptor (VDR) signaling pathway (AID 743223; active = well fitted inhibition curve with a large enough effect in the signal ratio in the repeat runs, not every such curve was filed as active; the % refers to the signal ratio)
Procedure, shortened: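 After VDR-bla cells are plated and left 4 h at 37C, DMSO-dissolved compounds and 3 nM (final) calcitriol agonist are added. Incubation continues 16 h at 37C; FRET beta-lactamase substrate then develops 2 h at room temperature.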

[10] = qHTS assay to identify small molecule agonists of the farnesoid-X-receptor (FXR) signaling pathway - cell viability counter screen (AID 743218); also: nearly all actives have a fitted effect of over 45% in size
Procedure, shortened: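 Viability of FXR-bla HEK 293T cells is measured by ATP-based CellTiter-Glo luminescence following 16 h compound treatment at 37 C and a prior 2 h room-temperature beta-lactamase substrate step.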

Measured: Potency

CC(=O)OC(C)OC(=O)C(C)c1ccc(-c2ccccc2)c(F)c1 (stereo not drawn)
not listed: [8] | [9] | [10]
inactive: all other assays above

O=C(CCN1CCN(CCO)CC1)N1c2ccccc2Sc2ccc(C(F)(F)F)cc21
inactive: [1] | [8] | [3] | [6] | [7] | [9]

CCc1ccc(C=O)cc1
not listed: [2] | [4] | [5]
inactive: all other assays above

CC(C)CC(C)CC(C)CC(C)COC(=O)c1ccccc1C(=O)OCC(C)CC(C)CC(C)CC(C)C (stereo not drawn)
not listed: [8] | [9]
inactive: all other assays above
